The record followed here is the supplement of paper PMC10849652.

About 7,900 targets were measured; listed, in parts, are those with a hit and a random draw of the rest. About 0.6% of all pairs of compound and target were hits.

Chain of UniProt Q9HCU9 (Q9HCU9 whole entry, looked up): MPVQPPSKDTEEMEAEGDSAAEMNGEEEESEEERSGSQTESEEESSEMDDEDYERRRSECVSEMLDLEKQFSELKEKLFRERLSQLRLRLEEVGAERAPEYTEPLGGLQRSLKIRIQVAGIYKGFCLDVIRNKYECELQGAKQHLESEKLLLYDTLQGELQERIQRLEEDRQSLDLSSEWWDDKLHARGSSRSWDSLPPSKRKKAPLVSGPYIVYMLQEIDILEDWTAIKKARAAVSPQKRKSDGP
Chain of UniProt Q96F25 (Q96F25 whole entry, looked up): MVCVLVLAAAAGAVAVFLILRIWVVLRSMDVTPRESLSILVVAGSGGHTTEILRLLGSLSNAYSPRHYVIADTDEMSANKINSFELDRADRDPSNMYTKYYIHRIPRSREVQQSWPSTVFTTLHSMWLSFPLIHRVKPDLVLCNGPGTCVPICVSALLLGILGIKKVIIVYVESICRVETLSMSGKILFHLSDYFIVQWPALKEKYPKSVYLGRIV
Chain of UniProt P54922 (P54922 whole entry, looked up): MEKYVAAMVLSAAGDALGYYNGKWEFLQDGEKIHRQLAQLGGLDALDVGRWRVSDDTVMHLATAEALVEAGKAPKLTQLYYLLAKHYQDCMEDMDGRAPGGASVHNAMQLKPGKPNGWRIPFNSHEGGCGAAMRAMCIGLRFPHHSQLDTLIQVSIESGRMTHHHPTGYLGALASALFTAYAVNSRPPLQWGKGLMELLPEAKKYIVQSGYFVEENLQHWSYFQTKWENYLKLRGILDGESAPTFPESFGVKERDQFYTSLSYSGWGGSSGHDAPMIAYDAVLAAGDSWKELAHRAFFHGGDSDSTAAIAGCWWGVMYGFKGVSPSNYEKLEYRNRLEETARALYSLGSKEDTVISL
Chain of UniProt P05091 (P05091 whole entry, looked up): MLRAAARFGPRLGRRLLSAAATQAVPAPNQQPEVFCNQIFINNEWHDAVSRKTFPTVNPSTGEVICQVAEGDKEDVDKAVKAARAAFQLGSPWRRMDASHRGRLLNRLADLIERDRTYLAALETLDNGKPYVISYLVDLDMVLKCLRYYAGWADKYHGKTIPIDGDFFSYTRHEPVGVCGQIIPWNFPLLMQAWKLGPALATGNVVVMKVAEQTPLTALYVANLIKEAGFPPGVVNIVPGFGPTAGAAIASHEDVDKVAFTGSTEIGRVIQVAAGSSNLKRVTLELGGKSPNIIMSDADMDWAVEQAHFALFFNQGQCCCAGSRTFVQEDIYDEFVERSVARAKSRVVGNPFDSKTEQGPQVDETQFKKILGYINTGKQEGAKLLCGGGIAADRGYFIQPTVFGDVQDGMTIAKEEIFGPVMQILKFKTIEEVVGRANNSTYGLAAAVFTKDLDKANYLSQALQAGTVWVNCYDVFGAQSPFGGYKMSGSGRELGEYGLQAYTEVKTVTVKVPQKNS
Chain of UniProt Q99758 (Q99758 whole entry, looked up): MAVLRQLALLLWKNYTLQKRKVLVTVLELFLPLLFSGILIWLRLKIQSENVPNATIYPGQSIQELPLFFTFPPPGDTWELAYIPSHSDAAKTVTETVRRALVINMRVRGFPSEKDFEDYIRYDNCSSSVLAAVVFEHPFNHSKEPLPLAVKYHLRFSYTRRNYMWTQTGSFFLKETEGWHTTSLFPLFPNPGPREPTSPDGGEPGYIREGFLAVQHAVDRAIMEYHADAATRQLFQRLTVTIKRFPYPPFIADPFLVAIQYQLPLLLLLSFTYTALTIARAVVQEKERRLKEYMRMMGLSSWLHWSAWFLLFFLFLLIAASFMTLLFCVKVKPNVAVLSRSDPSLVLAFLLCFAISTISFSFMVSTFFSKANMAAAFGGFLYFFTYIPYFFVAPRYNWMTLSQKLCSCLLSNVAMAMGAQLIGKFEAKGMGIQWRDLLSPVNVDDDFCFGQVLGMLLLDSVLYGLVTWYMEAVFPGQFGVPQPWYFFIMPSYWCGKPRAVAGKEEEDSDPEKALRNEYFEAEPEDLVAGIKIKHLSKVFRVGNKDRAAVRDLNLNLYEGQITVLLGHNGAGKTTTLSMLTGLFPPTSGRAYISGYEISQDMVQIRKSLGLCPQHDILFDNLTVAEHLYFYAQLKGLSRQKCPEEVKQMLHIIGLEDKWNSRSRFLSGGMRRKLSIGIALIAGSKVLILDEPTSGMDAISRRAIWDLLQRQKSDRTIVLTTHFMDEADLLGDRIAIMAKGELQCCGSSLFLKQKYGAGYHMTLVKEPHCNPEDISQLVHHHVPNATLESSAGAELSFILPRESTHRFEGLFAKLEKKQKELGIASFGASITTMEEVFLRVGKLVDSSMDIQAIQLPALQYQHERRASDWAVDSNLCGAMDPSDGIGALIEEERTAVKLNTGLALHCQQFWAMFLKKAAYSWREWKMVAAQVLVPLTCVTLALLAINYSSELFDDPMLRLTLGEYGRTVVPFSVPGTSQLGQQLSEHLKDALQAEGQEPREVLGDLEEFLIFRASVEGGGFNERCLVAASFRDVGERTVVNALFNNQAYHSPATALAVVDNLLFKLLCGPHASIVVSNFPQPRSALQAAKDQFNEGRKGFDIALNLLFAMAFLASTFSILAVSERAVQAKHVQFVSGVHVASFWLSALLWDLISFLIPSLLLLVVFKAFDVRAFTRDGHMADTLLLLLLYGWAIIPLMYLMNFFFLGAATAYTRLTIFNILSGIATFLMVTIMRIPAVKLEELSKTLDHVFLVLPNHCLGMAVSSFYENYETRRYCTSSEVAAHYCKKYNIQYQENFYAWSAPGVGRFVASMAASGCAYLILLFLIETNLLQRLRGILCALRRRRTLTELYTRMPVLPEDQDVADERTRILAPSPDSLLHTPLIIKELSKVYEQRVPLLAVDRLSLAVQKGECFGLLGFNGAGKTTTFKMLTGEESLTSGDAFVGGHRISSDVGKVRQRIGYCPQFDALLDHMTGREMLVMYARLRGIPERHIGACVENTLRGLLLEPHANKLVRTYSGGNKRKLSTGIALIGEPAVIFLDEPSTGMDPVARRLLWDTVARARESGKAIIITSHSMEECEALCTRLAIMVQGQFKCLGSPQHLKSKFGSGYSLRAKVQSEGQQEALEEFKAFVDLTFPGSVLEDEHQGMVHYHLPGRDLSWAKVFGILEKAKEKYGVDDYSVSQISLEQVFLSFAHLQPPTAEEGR
Chain of UniProt Q8NFV4 (Q8NFV4 whole entry, looked up): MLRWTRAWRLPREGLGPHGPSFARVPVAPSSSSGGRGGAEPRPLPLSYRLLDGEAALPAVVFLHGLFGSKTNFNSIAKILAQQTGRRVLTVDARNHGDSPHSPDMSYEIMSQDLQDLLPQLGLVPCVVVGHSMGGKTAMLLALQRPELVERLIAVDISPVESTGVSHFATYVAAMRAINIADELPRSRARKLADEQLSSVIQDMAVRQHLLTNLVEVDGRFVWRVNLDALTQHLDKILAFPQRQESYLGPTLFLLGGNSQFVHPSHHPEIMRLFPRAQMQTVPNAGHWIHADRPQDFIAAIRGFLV
Chain of UniProt P53367 (P53367 whole entry, looked up): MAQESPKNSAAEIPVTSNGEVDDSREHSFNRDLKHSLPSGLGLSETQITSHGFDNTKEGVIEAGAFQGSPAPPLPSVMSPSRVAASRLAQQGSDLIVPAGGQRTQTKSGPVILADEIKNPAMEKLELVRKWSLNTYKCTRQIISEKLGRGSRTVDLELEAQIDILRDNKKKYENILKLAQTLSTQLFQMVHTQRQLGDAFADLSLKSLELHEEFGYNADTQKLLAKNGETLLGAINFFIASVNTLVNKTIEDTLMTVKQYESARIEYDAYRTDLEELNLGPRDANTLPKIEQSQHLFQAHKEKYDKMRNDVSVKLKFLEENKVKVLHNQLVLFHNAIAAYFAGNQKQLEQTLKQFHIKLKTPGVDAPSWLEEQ
Chain of UniProt Q4L235 (Q4L235 whole entry, looked up): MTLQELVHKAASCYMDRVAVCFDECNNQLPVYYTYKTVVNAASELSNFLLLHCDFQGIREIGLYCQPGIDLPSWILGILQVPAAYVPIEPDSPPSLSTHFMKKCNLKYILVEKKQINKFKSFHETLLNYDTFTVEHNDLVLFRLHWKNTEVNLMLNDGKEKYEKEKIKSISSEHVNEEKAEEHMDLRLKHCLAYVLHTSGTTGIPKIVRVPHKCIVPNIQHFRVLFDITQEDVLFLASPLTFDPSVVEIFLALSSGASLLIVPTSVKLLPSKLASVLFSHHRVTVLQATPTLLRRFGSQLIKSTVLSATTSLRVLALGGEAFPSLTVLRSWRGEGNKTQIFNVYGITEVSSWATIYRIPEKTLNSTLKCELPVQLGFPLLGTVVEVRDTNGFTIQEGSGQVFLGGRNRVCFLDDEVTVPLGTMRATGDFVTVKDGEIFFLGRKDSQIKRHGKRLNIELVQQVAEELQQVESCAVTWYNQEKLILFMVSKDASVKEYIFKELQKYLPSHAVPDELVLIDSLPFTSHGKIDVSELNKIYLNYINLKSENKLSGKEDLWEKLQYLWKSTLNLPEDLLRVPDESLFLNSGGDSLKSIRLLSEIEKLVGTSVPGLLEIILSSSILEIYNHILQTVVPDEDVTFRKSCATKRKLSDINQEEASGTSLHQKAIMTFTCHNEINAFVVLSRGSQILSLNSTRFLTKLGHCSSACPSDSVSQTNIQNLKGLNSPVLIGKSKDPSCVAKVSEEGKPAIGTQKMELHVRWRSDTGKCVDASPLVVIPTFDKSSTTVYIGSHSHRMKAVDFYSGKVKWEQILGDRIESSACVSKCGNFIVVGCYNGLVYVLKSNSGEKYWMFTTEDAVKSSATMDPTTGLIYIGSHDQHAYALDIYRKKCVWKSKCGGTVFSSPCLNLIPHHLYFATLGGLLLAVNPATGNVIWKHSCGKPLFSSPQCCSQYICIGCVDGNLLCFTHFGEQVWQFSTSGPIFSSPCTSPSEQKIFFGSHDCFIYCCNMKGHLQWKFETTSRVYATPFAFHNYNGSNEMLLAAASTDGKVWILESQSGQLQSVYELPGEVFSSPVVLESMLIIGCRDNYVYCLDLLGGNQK
Chain of UniProt Q8IXM2 (Q8IXM2 whole entry, looked up): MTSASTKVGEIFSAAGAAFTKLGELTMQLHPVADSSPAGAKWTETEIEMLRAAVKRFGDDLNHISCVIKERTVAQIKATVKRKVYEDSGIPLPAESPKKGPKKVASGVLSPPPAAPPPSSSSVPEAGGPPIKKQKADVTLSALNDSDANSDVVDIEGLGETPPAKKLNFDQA

Compound in the first assay: Nc1ccccc1NC(=O)c1ccc(CNC(=O)OCc2cccnc2)cc1 [entinostat]
The assay can be described thus: log2 fold change, soluble protein after heating vs DMSO (PISA); higher = thermal stabilisation; K562 cells, 10 uM, 30 min; active = over 0.2 and 3.5 SD of the protein, either way, in both replicates (recomputed). The essentials: (§1)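 K562 cells at 2×10^6 cells/mL were exposed to 10 μM compound for 30 min, then aliquots were heated for 3 min across 48°C-58°C, pooled, and extracted in PBS containing 0.5% NP-40 at 4°C. The supernatant after 21,000xg for 90 min was taken as soluble protein and measured by TMTpro 16plex LC-MS/MS with channel sums equalised. Thermal stability is reported relative to control samples, with values from duplicates. Fold changes are given on a log2 scale.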
On to ACSL6 isoform 1 (UniProt Q9UKU0), for which the log2 fold change was -0.056 (inactive).
As to BRD8 isoform 2 (UniProt Q9H0E9), the log2 fold change was 0.039 (inactive).
On to ABCA4 (UniProt P78363), for which the log2 fold change is 0.002 (inactive).
Consider ATXN7L3 isoform 2 (UniProt Q14CW9), for which the log2 fold change is -0.346 (inactive).
With BRIP1 (UniProt Q9BX63), the log2 fold change was 0.001 (inactive).
Same read-out and setting: with AGAP3 isoform 4 (UniProt Q96P47) the figure was 0.021 (inactive); with AUNIP isoform 2 (UniProt Q9H7T9), 0.003 (inactive).
With AKNA (UniProt Q7Z591), the log2 fold change is 1.72 (active).
For the target ALDH2 isoform 2 (UniProt P05091), the log2 fold change is -0.14 (inactive).
Consider ARFIP1 isoform 2 (UniProt P53367), for which the log2 fold change was 0.012 (inactive).
Still for that read-out and setting: the result for BAIAP2 isoform 4 (UniProt Q9UQB8) reads -0.095 (inactive).
Consider AASDH (UniProt Q4L235), for which the log2 fold change is 0.007 (inactive).
As for ARRDC1 (UniProt Q8N5I2), the log2 fold change is 0.075 (inactive).
As for AIF1 (UniProt P55008), the log2 fold change was -0.105 (inactive).
For the target ADAM15 (UniProt Q13444), the log2 fold change was 0.085 (inactive).
As to ADD2 isoform 9 (UniProt P35612), the log2 fold change is -0.052 (inactive).
Same read-out and setting: with BRAF (UniProt P15056) the figure was 0.009 (inactive); with ABCA3 (UniProt Q99758), -0.064 (inactive).
With AZI2 (UniProt Q9H6S1), the log2 fold change was 0.041 (inactive).
ADPRH (UniProt P54922): the log2 fold change was -0.034 (inactive).
BRD2 isoform 2 (UniProt P25440): the log2 fold change was -0.159 (inactive).

Compound in the next assay: O=C(CCCCCCC(=O)Nc1ccccc1)NO [vorinostat]
Described as above. The essentials:
as §1
Take BRMS1 (UniProt Q9HCU9): the log2 fold change was -0.053 (inactive).
As for ADD1 isoform 4 (UniProt P35611), the log2 fold change was 0.05 (inactive).
Same read-out and setting: the result for ACSL6 isoform 1 (UniProt Q9UKU0) reads 0.048 (inactive).
On to BRD8 isoform 2 (UniProt Q9H0E9), for which the log2 fold change was -0.092 (inactive).
Regarding ABCA4 (UniProt P78363), the log2 fold change was 0.124 (inactive).
Take ARHGAP25 isoform 4 (UniProt P42331): the log2 fold change was -0.099 (inactive).
Take BRIP1 (UniProt Q9BX63): the log2 fold change is -0.025 (inactive).
As for BSCL2 isoform 4 (UniProt Q96G97), the log2 fold change was 0.074 (inactive).
On the same count and under the same terms, the result for AUH (UniProt Q13825) reads 0.018 (inactive).
Take ACTR3B (UniProt Q9P1U1): the log2 fold change is -0.067 (inactive).
Take BAP18 isoform 3 (UniProt Q8IXM2): the log2 fold change is 0.192 (inactive).
Still for that read-out and setting: with ALDH2 isoform 2 (UniProt P05091) the figure was 0.083 (inactive); with ARFIP1 isoform 2 (UniProt P53367), 0.331 (inactive).
Consider ABHD11 (UniProt Q8NFV4), for which the log2 fold change is -0.042 (inactive).
Turning to AASDH (UniProt Q4L235), the log2 fold change was 0.051 (inactive).
For the target ARRDC1 (UniProt Q8N5I2), the log2 fold change was -0.086 (inactive).
For ADAM15 (UniProt Q13444), the log2 fold change was 0.092 (inactive).
Regarding ATXN3 isoform 1 (UniProt P54252), the log2 fold change is -0.003 (inactive).
For the target BRAF (UniProt P15056), the log2 fold change is 0.012 (inactive).
Consider ABCA3 (UniProt Q99758), for which the log2 fold change was 0.02 (inactive).
Regarding ALG14 (UniProt Q96F25), the log2 fold change was 0.29 (inactive).
As to ADPRH (UniProt P54922), the log2 fold change was -0.039 (inactive).
Still for that read-out and setting: with BRD2 isoform 2 (UniProt P25440) the figure was -0.214 (inactive).

Compound in the next assay: O=C(CCCCCCNC(=O)c1cnc(N(c2ccccc2)c2ccccc2Cl)nc1)NO [citarinostat]
The description is as above. The essentials: as §1
As to BRMS1 (UniProt Q9HCU9), the log2 fold change is -0.097 (inactive).
Take BRD8 isoform 2 (UniProt Q9H0E9): the log2 fold change is -0.019 (inactive).
Same read-out and setting: with ABCA4 (UniProt P78363) the figure was 0.013 (inactive); with AARSD1 (UniProt Q9BTE6), 0.144 (inactive); with ATXN7L3 isoform 2 (UniProt Q14CW9), -0.087 (inactive).
As to ARHGAP25 isoform 4 (UniProt P42331), the log2 fold change was 0.105 (inactive).
As to BRIP1 (UniProt Q9BX63), the log2 fold change was 0.054 (inactive).
Take AGAP3 isoform 4 (UniProt Q96P47): the log2 fold change is -0.063 (inactive).
Turning to AUH (UniProt Q13825), the log2 fold change is -0.103 (inactive).
For the target ALDH2 isoform 2 (UniProt P05091), the log2 fold change was -0.055 (inactive).
With ABHD11 (UniProt Q8NFV4), the log2 fold change was 0.058 (inactive).
ARRDC1 (UniProt Q8N5I2): the log2 fold change is 0.056 (inactive).
Regarding ATXN3 isoform 1 (UniProt P54252), the log2 fold change is -0.01 (inactive).
BRAF (UniProt P15056): the log2 fold change is -0.002 (inactive).
Consider ABCA3 (UniProt Q99758), for which the log2 fold change is 0.021 (inactive).
With ALG14 (UniProt Q96F25), the log2 fold change is 0.028 (inactive).
As to AZI2 (UniProt Q9H6S1), the log2 fold change is -0.014 (inactive).

Compound in the next assay: O=C(O)c1ccc2c(c1)nc(Nc1cccc(Cl)c1)c1ccncc12 [silmitasertib]
Described as above. The essentials:
as §1
With BRMS1 (UniProt Q9HCU9), the log2 fold change was -0.042 (inactive).
In the case of ACSL6 isoform 1 (UniProt Q9UKU0), the log2 fold change was -0.077 (inactive).
For ABCA4 (UniProt P78363), the log2 fold change is -0.082 (inactive).
Regarding AARSD1 (UniProt Q9BTE6), the log2 fold change is 0.137 (inactive).
For ATXN7L3 isoform 2 (UniProt Q14CW9), the log2 fold change was -0.373 (inactive).
On to ARL4A (UniProt P40617), for which the log2 fold change is 0.068 (inactive).
On the same count and under the same terms, with ARHGAP25 isoform 4 (UniProt P42331) the figure was 0.213 (inactive); with BSCL2 isoform 4 (UniProt Q96G97), 0.172 (inactive).
With AGAP3 isoform 4 (UniProt Q96P47), the log2 fold change was -0.019 (inactive).
On to AUH (UniProt Q13825), for which the log2 fold change is -0.061 (inactive).
As for BAP18 isoform 3 (UniProt Q8IXM2), the log2 fold change was -0.119 (inactive).
ARFIP1 isoform 2 (UniProt P53367): the log2 fold change was -0.08 (inactive).
Same read-out and setting: with ABHD11 (UniProt Q8NFV4) the figure was -0.021 (inactive); with AASDH (UniProt Q4L235), 0.036 (inactive); with ARRDC1 (UniProt Q8N5I2), 0.075 (inactive).
In the case of BRAF, A0A2R8Y8E0, the log2 fold change was -0.064 (inactive).
The same measure, in the same setting: the result for ADD2 isoform 9 (UniProt P35612) reads -0.225 (inactive).
Same read-out and setting: the result for ATXN3 isoform 1 (UniProt P54252) reads 0.093 (inactive); that for BRAF (UniProt P15056), 0.024 (inactive); that for ALG14 (UniProt Q96F25), 0.076 (inactive).
As for ADPRH (UniProt P54922), the log2 fold change was 0.086 (inactive).
